According to PubChem BioAssay:
The source made the active and inactive calls.

How the values were obtained:
[1] = system: Plasmodium falciparum Sir2 (PF13_0152, Sir2A); assay: Plasmodium falciparum Sir2A binding compounds – biochemical, small-molecule microarray, 635 nm fluorescence, primary screen (AID 1098); conditions: fluorescence 635 nm, higher = more signal;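 note: score merges spot fluorescence intensity with its signal-to-noise ratio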
[2] = probe aDKK1 binding to arrayed compounds – biochemical, biotinylated probe, 635/667 nm fluorescence, primary screen (AID 1099); conditions: small-molecule microarray, higher = more signal;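 note: score merges 667nm spot fluorescence with signal to noise across triplicate slides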
[3] = probe aCHRDL2 binding to arrayed compounds – biochemical, biotinylated probe, 635/667 nm fluorescence, primary screen (AID 1100); conditions: small-molecule microarray, higher = more signal
[4] = change in splice reporter luminescence, either direction, cell-based, HEK293, spliceosome inhibition project, primary screen (AID 1101); conditions: HEK293 splicing luciferase reporter, 24 h, higher = more signal, called active from +8 up or from −8 down;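 note: HEK293 cells carrying a splicing-competent luciferase reporter gene; test concentration not given here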
[5] = molecular target: Fibroblast growth factor 10 (Homo sapiens) (UniProt O15520); assay: compounds binding fibroblast growth factor 10 – biochemical, small-molecule microarray, 635 nm fluorescence, primary screen (AID 1102); conditions: FGF10 binding, fluorescence 635 nm, higher = more signal
Chain of Fibroblast growth factor 10 (Homo sapiens) (O15520 whole entry, looked up): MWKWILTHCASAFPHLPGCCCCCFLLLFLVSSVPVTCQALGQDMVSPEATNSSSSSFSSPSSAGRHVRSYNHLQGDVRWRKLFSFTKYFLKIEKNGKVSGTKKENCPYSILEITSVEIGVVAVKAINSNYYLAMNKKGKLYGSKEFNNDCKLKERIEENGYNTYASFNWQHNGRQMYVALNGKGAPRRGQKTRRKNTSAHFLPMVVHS

[6] = system: glycogen synthase kinase-3 (GSK3A per assay name; protocol says GSK3B); assay: compounds binding glycogen synthase kinase-3 – biochemical, small-molecule microarray, 635 nm fluorescence, GSK3A, primary screen (AID 1103); conditions: fluorescence 635 nm, higher = more signal; note: the record names both GSK3A and GSK3B
[7] = molecular target: Epidermal growth factor receptor (Homo sapiens) (UniProt P00533); assay: compounds binding epidermal growth factor receptor – biochemical, small-molecule microarray, 635 nm fluorescence, primary screen (AID 1104); conditions: EGFR binding, higher = more signal;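 note: score merges 667 nm emission intensity with spot signal to noise over triplicate slides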
Chain of Epidermal growth factor receptor (Homo sapiens) (P00533 whole entry, looked up): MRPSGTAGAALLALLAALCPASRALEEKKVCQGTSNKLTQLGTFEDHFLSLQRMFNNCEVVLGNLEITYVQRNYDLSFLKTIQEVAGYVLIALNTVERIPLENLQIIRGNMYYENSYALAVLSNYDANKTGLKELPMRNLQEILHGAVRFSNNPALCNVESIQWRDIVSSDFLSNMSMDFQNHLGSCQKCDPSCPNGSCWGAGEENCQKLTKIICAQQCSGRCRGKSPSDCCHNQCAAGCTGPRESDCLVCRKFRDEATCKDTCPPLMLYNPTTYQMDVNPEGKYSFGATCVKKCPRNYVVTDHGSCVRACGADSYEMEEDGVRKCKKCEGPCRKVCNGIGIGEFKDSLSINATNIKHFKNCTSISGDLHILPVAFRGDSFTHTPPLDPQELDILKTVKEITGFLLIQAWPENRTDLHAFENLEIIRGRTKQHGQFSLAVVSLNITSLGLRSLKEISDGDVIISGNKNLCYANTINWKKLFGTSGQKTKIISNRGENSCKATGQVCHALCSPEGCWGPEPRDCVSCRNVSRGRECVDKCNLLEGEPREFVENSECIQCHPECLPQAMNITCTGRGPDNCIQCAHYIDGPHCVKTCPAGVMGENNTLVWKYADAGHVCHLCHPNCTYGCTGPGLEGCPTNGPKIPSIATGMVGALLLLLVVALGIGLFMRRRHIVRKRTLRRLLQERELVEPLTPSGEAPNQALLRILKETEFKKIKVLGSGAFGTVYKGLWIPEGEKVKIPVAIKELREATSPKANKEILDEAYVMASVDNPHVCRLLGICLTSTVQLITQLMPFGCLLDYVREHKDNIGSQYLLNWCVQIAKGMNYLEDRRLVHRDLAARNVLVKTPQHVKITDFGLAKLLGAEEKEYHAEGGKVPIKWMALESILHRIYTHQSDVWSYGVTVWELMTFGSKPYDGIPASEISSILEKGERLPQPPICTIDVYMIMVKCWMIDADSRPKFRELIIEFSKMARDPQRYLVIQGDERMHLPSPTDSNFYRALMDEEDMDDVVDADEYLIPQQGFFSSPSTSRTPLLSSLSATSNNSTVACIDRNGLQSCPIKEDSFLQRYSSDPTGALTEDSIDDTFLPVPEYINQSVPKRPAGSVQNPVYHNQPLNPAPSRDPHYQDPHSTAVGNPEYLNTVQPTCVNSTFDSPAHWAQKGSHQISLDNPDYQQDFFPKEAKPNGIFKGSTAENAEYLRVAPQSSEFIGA

[8] = molecular target: Follistatin-related protein 3 (Homo sapiens) (UniProt O95633); assay: compounds binding follistatin-related protein 3 – biochemical, small-molecule microarray, 635 nm fluorescence, primary screen (AID 1105); conditions: FSTL3 binding, higher = more signal;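 note: score merges emission near 667 nm and signal to noise per printed spot across three slides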
Chain of Follistatin-related protein 3 (Homo sapiens) (O95633 whole entry, looked up): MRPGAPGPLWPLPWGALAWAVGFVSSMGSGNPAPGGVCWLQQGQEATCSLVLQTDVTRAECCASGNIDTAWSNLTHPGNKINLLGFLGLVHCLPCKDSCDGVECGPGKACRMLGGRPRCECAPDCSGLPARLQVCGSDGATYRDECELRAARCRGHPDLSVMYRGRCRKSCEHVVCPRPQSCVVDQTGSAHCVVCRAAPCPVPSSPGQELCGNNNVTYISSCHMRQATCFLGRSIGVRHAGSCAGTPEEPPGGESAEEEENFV

[9] = molecular target: Dickkopf-related protein 1 (Homo sapiens) (UniProt O94907); assay: small molecules binding DKK1 protein – biochemical, small-molecule microarray, 635 nm fluorescence scan, primary screen (AID 1106); conditions: higher = more signal;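 note: score merges emission near 667 nm with signal to noise over three replicate slides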
Chain of Dickkopf-related protein 1 (Homo sapiens) (O94907 whole entry, looked up): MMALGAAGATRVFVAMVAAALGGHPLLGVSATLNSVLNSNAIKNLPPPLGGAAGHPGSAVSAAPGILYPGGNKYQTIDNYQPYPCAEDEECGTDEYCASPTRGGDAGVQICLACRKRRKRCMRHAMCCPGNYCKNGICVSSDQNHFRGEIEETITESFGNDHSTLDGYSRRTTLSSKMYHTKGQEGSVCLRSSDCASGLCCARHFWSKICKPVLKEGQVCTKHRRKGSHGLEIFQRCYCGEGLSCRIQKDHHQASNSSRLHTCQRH

[10] = system: Inhibin beta A chain (activin A); assay: small molecules binding activin A – biochemical, small-molecule microarray, 635 nm fluorescence scan, primary screen (AID 1107); conditions: INHBA, higher = more signal;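 note: mouse activin A protein probed at 4.33 µg/mL on printed slides; score merges bound-protein fluorescence near 667 nm with spot signal-to-noise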
[11] = system: Human papillomavirus type 1a protein E7 (residues 44-93); assay: small molecules binding HPV E7 44-93 – biochemical, small-molecule microarray, residues 44-93, 635 nm fluorescence, primary screen (AID 1108); conditions: fluorescence 635 nm, higher = more signal;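 note: E7 fragment applied at 1 µg/mL in TBST for 1 h at 4 C; score combines spot fluorescence with its signal to noise ratio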
[12] = hepatitis C replication reporter changes, two-sided – Huh7 cells, luciferase reporter, HCV replication inhibitor project, primary screen (AID 1109); conditions: Huh7 HCV replicon luciferase reporter, 48 h; higher = more signal;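 note: huh7 hepatoma cells harbouring a luciferase neomycin HCV replicon reporter; luciferase luminescence as measure of HCV replicon replication; test concentration not given here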
[13] = molecular target: Left-right determination factor 2 (Homo sapiens) (UniProt O00292); assay: small molecules binding LEFTY2 protein – biochemical, small-molecule microarray, 635 nm fluorescence scan, primary screen (AID 1110); conditions: higher = more signal
Chain of Left-right determination factor 2 (Homo sapiens) (O00292 whole entry, looked up): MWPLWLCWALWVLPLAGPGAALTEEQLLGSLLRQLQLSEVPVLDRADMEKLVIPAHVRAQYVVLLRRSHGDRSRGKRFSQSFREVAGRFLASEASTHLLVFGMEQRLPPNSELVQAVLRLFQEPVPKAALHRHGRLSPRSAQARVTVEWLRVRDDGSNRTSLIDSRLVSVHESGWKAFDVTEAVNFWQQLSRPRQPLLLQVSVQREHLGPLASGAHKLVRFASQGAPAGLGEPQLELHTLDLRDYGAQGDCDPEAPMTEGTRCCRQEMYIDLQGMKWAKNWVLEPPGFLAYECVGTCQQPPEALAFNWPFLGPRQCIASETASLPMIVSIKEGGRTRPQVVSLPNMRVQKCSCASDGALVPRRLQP

[14] = molecular target: Calmodulin-1 (Homo sapiens) (UniProt P0DP23); assay: small molecules binding calmodulin-1 with EGTA – biochemical, small-molecule microarray, Cy5-labelled CALM1, profiling panel (AID 1111); conditions: Cy5-CALM1 binding fluorescence, higher = more signal;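 note: labelled calmodulin applied in Tris saline Tween buffer holding calcium plus EGTA and DTT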
[15] = molecular target: Calmodulin-1 (Homo sapiens) (UniProt P0DP23); assay: small molecules binding Ca-loaded calmodulin-1 – biochemical, small-molecule microarray, Cy5-labelled CALM1, plus calcium, artefact control for SMM control-protein annotation, profiling panel (AID 1112); conditions: Cy5-CALM1 binding fluorescence, higher = more signal;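 note: score merges spot fluorescence with signal to noise from triplicate slides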
[16] = probe aWnt5a binding to arrayed compounds – biochemical, biotinylated probe, 635/667 nm fluorescence, primary screen (AID 1113); conditions: small-molecule microarray, higher = more signal;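 note: score merges 667 nm fluorescence intensity with signal-to-noise per printed feature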
[17] = probe aShh binding to arrayed compounds – biochemical, biotinylated probe, 635/667 nm fluorescence, primary screen (AID 1114); conditions: small-molecule microarray, higher = more signal;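 note: probe is biotin-labelled aShh protein from a stem cell growth factor screen; measures binding of labelled protein to compounds printed on the slide; score merges feature fluorescence at 667 nm with signal-to-noise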
[18] = probe aNog binding to arrayed compounds – biochemical, biotinylated probe, 635/667 nm fluorescence, primary screen (AID 1115); conditions: small-molecule microarray, higher = more signal;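 note: probe is biotinylated aNog protein used at 0.15 µg/mL for 1 h at 4 C; z-score combines 667 nm fluorescence of each spot with its signal to noise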
[19] = molecular target: Torsin-1A-interacting protein 1 (Homo sapiens) (UniProt Q5JTV8); assay: compound microarray binding of lysate hLAP1 – cell lysate, small-molecule microarray, COS7 lysate, 635/667 nm fluorescence, primary screen (AID 1116); conditions: 635 nm fluorescence, higher = more signal
Chain of Torsin-1A-interacting protein 1 (Homo sapiens) (Q5JTV8 whole entry, looked up): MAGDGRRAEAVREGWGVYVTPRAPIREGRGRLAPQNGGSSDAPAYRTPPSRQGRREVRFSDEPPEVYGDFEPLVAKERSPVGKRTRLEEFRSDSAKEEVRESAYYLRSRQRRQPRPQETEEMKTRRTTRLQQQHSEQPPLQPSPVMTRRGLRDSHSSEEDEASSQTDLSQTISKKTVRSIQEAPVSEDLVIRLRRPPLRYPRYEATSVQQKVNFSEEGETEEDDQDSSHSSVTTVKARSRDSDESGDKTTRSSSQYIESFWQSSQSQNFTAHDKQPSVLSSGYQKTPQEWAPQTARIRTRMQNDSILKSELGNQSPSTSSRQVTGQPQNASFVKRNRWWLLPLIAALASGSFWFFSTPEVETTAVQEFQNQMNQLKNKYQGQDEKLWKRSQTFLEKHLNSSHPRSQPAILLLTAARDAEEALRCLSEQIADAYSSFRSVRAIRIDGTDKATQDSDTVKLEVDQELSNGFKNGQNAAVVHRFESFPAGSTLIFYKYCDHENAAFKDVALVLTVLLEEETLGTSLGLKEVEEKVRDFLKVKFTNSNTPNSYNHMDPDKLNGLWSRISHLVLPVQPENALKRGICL

[20] = molecular target: Alpha-bungarotoxin (Bungarus multicinctus) (UniProt P60615); assay: compounds binding labelled alpha-BTX control protein – biochemical, small-molecule microarray, Alexa647 label, 635/667 nm fluorescence, artefact control for SMM control protein annotation, profiling panel (AID 1117); conditions: alpha-BTX-A647 binding fluorescence, higher = more signal
Chain of Alpha-bungarotoxin (Bungarus multicinctus) (P60615 whole entry, looked up): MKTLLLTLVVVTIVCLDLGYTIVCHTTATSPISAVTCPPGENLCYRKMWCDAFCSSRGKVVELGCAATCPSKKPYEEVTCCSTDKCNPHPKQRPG

Row | Structure (SMILES) | composite z-score [1] | composite z-score [2] | composite z-score [3] | z-score [4] | composite z-score [5] | composite z-score [6] | composite z-score [7] | composite z-score [8] | composite z-score [9] | composite z-score [10] | composite z-score [11] | z-score [12] | composite z-score [13] | composite z-score [14] | composite z-score [15] | composite z-score [16] | composite z-score [17] | composite z-score [18] | composite z-score [19] | composite z-score [20]
1 | O=C1C2=CC[C@H]3C(=O)N(c4cccc(Oc5ccccc5)c4)C(=O)[C@H]3[C@H]2[C@H](O)[C@@H]2O[C@H]12 | 0.237 | -0.372 | -0.37 | 14.7 (active) | 0.635 | 0.393 | 0.299 | 0.666 | 0.655 | -0.0639 | 0.792 | -4.64 | 0.516 | 0.0194 | -0.32 | -0.157 | -0.273 | -0.224 | 0.257 | 0.281
2 | CON=C1[C@H]2CCn3c(=O)n(-c4ccccc4)c(=O)n3[C@H]2[C@H](O)[C@@H]2O[C@H]12 | 0.555 | -0.198 | -0.67 | -0.871 (inactive) | 0.556 | 0.81 | 0.599 | 0.488 | 0.332 | 0.141 | 0.548 | -2.1 | 0.661 | -0.345 | -0.536 | -0.0445 | -0.138 | -0.158 | -0.501 | 0.269
3 | CCOC(=O)[C@H](Cc1ccccc1)NC(=O)CCC1CC(OC(=O)NCc2cccc3ccccc23)CC2(CCCC(COC(=O)NCc3cccc(C(F)(F)F)c3)O2)O1 (stereo not given in full) | 0.532 | -0.181 | -0.172 | -0.247 (inactive) | 0.152 | -0.189 | -0.185 | -0.278 | 0.025 | -0.151 | 0.72 | -0.771 | -0.131 | 0.716 | 0.143 | -0.0816 | -0.345 | -0.213 | 0.465 | 0.362
4 | CCOC(=O)NN=C1C[C@@H](O)[C@@H](O)[C@@H]2[C@@H]3C(=O)N(Cc4ccc5c(c4)OCO5)C(=O)[C@@H]3CC[C@H]12 | 0.263 | -0.238 | -0.233 | 0.346 (inactive) | 0.0798 | -0.566 | -0.0894 | -0.199 | -0.108 | 0.0787 | 0.581 | 0.603 | -0.0985 | -0.569 | -0.0188 | -0.129 | -0.206 | -0.177 | 1.05 | 0.543
5 | CCOC(=O)[C@H](CC(C)C)NC(=O)CCC1CC(OC(=O)NCc2cccc3ccccc23)CC2(CCCC(COC(=O)NCc3ccncc3)O2)O1 (stereo not given in full) | 0.741 | -0.131 | -0.377 | -0.00923 (inactive) | 1.2 | 1.06 | 0.363 | 0.887 | 0.559 | -0.177 | 1.38 | -1 | 0.554 | -0.118 | -0.376 | 0.0037 | -0.0146 | -0.036 | 0.526 | 0.267
6 | CC(C)[C@@H](OCc1ccccc1)[C@H](C)C=NOC[C@@H](O)COCc1ccco1 | -0.887 | -0.869 | -0.666 | -0.129 (inactive) | -0.557 | -0.279 | -1.11 | -0.94 | -1.62 | -3.73 | -0.549 | -2.38 | -1.05 | -1.71 | -1.81 | -0.204 | -0.37 | -0.577 | -1.05 | -0.0069
7 | COc1cccc([C@H]2Oc3ccc(OC)cc3C(=NOC[C@@H](O)COCc3ccco3)[C@@H]2O)c1 | -0.12 | -0.644 | -0.798 | -0.469 (inactive) | -0.0458 | -0.754 | -1.44 | -1.3 | 0.13 | 1.29 | -0.593 | -1.04 | -0.159 | -2.33 | -2.08 | -0.278 | -0.372 | -0.539 | -0.889 | -0.799
8 | COC(=O)CC=C[C@@H](C)[C@@H](C=NO[C@H](C)c1cn([C@@H]2COC[C@H]2O)nn1)NS(=O)(=O)c1ccc(C)cc1 | 0.163 | -0.268 | -0.57 | -0.0248 (inactive) | 0.43 | 0.427 | 0.59 | 0.746 | 1.07 | 0.216 | -0.12 | -0.483 | 0.722 | -0.0535 | -0.646 | -0.144 | -0.237 | -0.246 | 0.0982 | -0.361
9 | CCOC(=O)NN=C1C[C@@H](O)[C@@H](O)[C@@H]2[C@@H]3C(=O)N(c4ccc(F)cc4F)C(=O)[C@@H]3CC[C@@H]12 | 0.468 | -0.132 | -0.364 | 0.428 (inactive) | 0.478 | 0.364 | 0.527 | 0.659 | 0.462 | 0.18 | 0.687 | 0.0324 | 0.292 | -0.167 | -0.205 | -0.0087 | -0.108 | -0.213 | 0.196 | -0.234
10 | O=C1[C@H]2[C@H]3[C@H](O)[C@H](O)CC(=NOCc4ccccc4)[C@@H]3CC[C@H]2C(=O)N1c1ccc(F)cc1F | 0.0102 | -0.376 | -0.554 | -1.29 (inactive) | 0.224 | -0.0906 | 0.208 | 0.286 | 0.347 | -0.178 | -0.392 | 0.606 | 0.303 | -0.201 | -0.57 | -0.0519 | 0.0278 | 0.0369 | 0.0133 | 0.297
11 | CC(=O)Nc1ccc([C@@H]2N[C@H](C(=O)O)CC[C@H]2C)cc1 | 0.136 | -0.108 | -0.401 | 0.303 (inactive) | 0.32 | 0.461 | 0.546 | 0.409 | 0.444 | 0.133 | -0.0931 | 1.1 | 0.523 | -0.105 | -0.635 | -0.0203 | -0.226 | -0.213 | 0.14 | 0.273
